{
  "source": "PubChem BioAssay AID485314",
  "about": "(National Center for Advancing Translational Sciences (NCATS), 2010)",
  "note": "Out of some 340,000 compounds screened, about 4,500 (1.3%) were called active. Not shown: some 5% with an inconclusive outcome. The entries come from a sample that favours actives as a whole. A number with no mark means an inactive call. Calls come from the whole dose curve; as a rule, active = well fitted inhibition curve with a large enough effect; inconclusive = small, poorly fitted or top-dose-only effect, or another doubt; inactive = no such curve, though single readings can be large or run the other way. % is set by controls: 0 for no effect and ±100 for the full control effect; potency is the fitted concentration of half-maximal effect.",
  "data": [
    {"target": "DNA polymerase beta (Homo sapiens) (UniProt P06746)", "assay": "qHTS Assay for Inhibitors of DNA Polymerase Beta", "details": "Pol beta primer extension/strand displacement, fluorescence kinetic; series mostly up to 114 µM; activity change, negative = inhibition: at the top concentration", "summary_of_the_method": "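Homogeneous kinetic assay of primer extension and strand displacement by 10 nM Pol beta, preincubated 15 min at room temperature with compound before 50 nM substrate (final) was added. Read at 0 and 10 min; four-parameter Hill fit.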", "units": {"activity change, negative = inhibition": "%"}, "values": [
      {"smiles": "Cc1ccc(NC(=O)CSc2nc3c([nH]c4ccccc43)c(=O)n2-c2ccccc2)cc1Cl", "activity change, negative = inhibition": 3.88},
      {"smiles": "Brc1ccc2c(c1)NC(c1cccnc1)=NC(c1ccccc1)=N2", "activity change, negative = inhibition": 19.1},
      {"smiles": "O=C(c1cc2cc(Br)cc(Br)c2oc1=O)N1CCOCC1", "activity change, negative = inhibition": 7.01},
      {"smiles": "Cn1ccc2cc(S(=O)(=O)N3CCCC(C(=O)NCc4ccccc4F)C3)ccc21", "note": "(stereo unspecified)", "activity change, negative = inhibition": 9.68},
      {"smiles": "CC1=CCC2C(=O)N(c3cccc(C(=O)NC(C)c4ccccc4)c3)C(=O)C2C1", "note": "(stereo unspecified)", "Potency": "39.8 µM (active)"},
      {"smiles": "Cc1ccc(-n2nc(C)c(C(=O)O)c2-n2cccc2)cc1", "Potency": "12.6 µM (active)"},
      {"smiles": "Cc1cc(C)c(OCC(=O)N/N=C/c2ccco2)c(C)c1", "activity change, negative = inhibition": 3.54},
      {"smiles": "C/C=C(/C)C(=O)Nc1cccc(C2=NOC3(C2)C[C@@H](C(N)=O)N(C(=O)C2(C)CC2)C3)c1", "note": "(stereo partly specified)", "activity change, negative = inhibition": 14.5},
      {"smiles": "CC1CCN(S(=O)(=O)c2ccc3c(ccn3CCC(=O)NCc3ccc(N(C)C)cc3)c2)CC1", "activity change, negative = inhibition": -2.55},
      {"smiles": "CC(=O)c1ccc(NC(=O)CCc2nc(-c3ccc(C)cc3)no2)cc1", "activity change, negative = inhibition": -29.3},
      {"smiles": "O=C(NC(=S)NC1CCS(=O)(=O)C1)c1cccc([N+](=O)[O-])c1", "note": "(stereo unspecified)", "activity change, negative = inhibition": 31.6},
      {"smiles": "COc1ccc(C(=O)Nc2cc(C)ccc2NC(=O)COc2ccccc2)cc1", "activity change, negative = inhibition": 1.19},
      {"smiles": "CSc1cccc(NC(=O)CN2C(=O)CCc3cc(S(=O)(=O)N4CCCCC4)ccc32)c1", "activity change, negative = inhibition": -10.7},
      {"smiles": "O=C(/C=C/c1ccco1)Nc1ccc(Oc2ccccc2)cc1", "activity change, negative = inhibition": 13.9},
      {"smiles": "COc1ccc(OC)c(NC(=O)/C=C/c2ccc(C)o2)c1", "activity change, negative = inhibition": 11},
      {"smiles": "Cc1ccc(C)c(N2CCN(C(=O)Cn3nc(C)c4sc5ccccc5c4c3=O)CC2)c1", "activity change, negative = inhibition": 4.61},
      {"smiles": "Cn1c(=O)oc2cc(S(=O)(=O)CCC(=O)NCCc3ccc(Cl)cc3)ccc21", "activity change, negative = inhibition": 0.302},
      {"smiles": "COc1ccc(N2CCN(C(=O)CSCc3nc(-c4ccccc4Cl)oc3C)CC2)cc1", "activity change, negative = inhibition": -7.35},
      {"smiles": "COc1ccc(-c2nc(Cn3c(=O)cc(C)c4c(C)nn(-c5ccccc5)c43)c(C)o2)c(OC)c1", "activity change, negative = inhibition": -3.95},
      {"smiles": "CCn1c(C)c(C)c2cc(C(=O)NCCc3cc(OC)ccc3OC)ccc21", "activity change, negative = inhibition": -1.85},
      {"smiles": "CCOc1ccc(Nc2nc3c(S(=O)(=O)c4cccc(Cl)c4)nnn3c3ccsc23)cc1", "activity change, negative = inhibition": 74.9},
      {"smiles": "Cc1cccc(C(=O)N2c3nc(-c4ccco4)nn3C3(CCCCC3)[C@@H]3CCCC[C@@H]32)c1", "activity change, negative = inhibition": 13.2},
      {"smiles": "COc1cc(/C=N/NC(=O)CNC(=O)c2ccncc2)ccc1OC(C)=O", "activity change, negative = inhibition": -0.998},
      {"smiles": "NC(=O)c1ccc(NC(=O)COC(=O)C(Cc2ccccc2)NC(=O)c2ccccc2)cc1", "note": "(stereo unspecified)", "activity change, negative = inhibition": 21.6},
      {"smiles": "COc1ccc(NC(=O)C(=O)NCc2ccco2)cc1", "activity change, negative = inhibition": -4.3},
      {"smiles": "NC(=O)c1c(NC(=O)CSc2nnc(-c3ccco3)n2N)sc2c1CCCC2", "Potency": "39.8 µM (active)"},
      {"smiles": "Cc1csc(SCC(=O)Nc2sccc2C#N)n1", "Potency": "20 µM (active)"},
      {"smiles": "COc1cccc(NC(=O)CSC2=Nc3ccccc3C3=NC(CC(=O)NC4CCCCC4)C(=O)N23)c1", "note": "(stereo unspecified)", "activity change, negative = inhibition": 28.4},
      {"smiles": "COc1ccc(OCc2nnc3n2N=C(c2ccccc2)C(CC(=O)O)S3)cc1", "note": "(stereo unspecified)", "Potency": "22.4 µM (active)"},
      {"smiles": "Cc1ccc(NC(=O)CCCn2c(=O)c3cccn3c3ccccc32)cc1Cl", "activity change, negative = inhibition": 3.08},
      {"smiles": "CCOc1ccc(C(=O)/C=C/c2cn(CC(O)CN3CCCCCC3)c3ccccc23)cc1", "note": "(stereo unspecified)", "activity change, negative = inhibition": 6.41},
      {"smiles": "CCOc1ccc2[nH]c(C(=O)N/N=C/c3cccc(OC)c3OC)cc2c1", "activity change, negative = inhibition": -0.753},
      {"smiles": "Cc1nonc1C(=O)N/N=C/c1ccc(O)cc1", "activity change, negative = inhibition": -11.3},
      {"smiles": "COc1ccc(N2CCN(S(=O)(=O)c3ccc(-c4coc(C)n4)cc3)CC2)cc1", "Potency": "31.6 µM (active)"},
      {"smiles": "O=C(O)C1=C[C@H](c2cccs2)C[C@H](OCCCCO)O1", "activity change, negative = inhibition": -25.8},
      {"smiles": "CCOc1ccc(NC(=O)CSc2c3c(nc4ccccc24)CCCC3)cc1", "activity change, negative = inhibition": -1.51},
      {"smiles": "CCC(=O)N1c2ccc(S(=O)(=O)NCc3ccco3)cc2CC1C", "note": "(stereo unspecified)", "Potency": "0.398 µM (active)"},
      {"smiles": "COCCNC(=O)CSc1nc(-c2ccccc2)[nH]c1-c1ccc(C)cc1", "activity change, negative = inhibition": 5.82},
      {"smiles": "Cc1cc(C(=O)OCC(=O)NCc2ccco2)c(C)n1-c1ccccc1", "Potency": "22.4 µM (active)"},
      {"smiles": "Cc1ccccc1-c1nc2scc(CCNC(=O)C(=O)Nc3ccc(F)cc3F)n2n1", "activity change, negative = inhibition": -10.8},
      {"smiles": "CCOc1ccc(OCC)c(NC(=O)CCS(=O)(=O)c2ccc(C)cc2)c1", "activity change, negative = inhibition": 8.41},
      {"smiles": "O=C(Cc1c(F)cccc1Cl)Nc1ccc(-n2cnnn2)cc1", "activity change, negative = inhibition": 0.175},
      {"smiles": "CCN1/C(=C/c2ccc3ccc(C)cc3[n+]2CC)Sc2ccccc21", "Potency": "31.6 µM (active)"},
      {"smiles": "COc1cccc(NC(=O)Nc2ccc3c(c2)N(C)C(=O)c2ccccc2S3)c1", "activity change, negative = inhibition": -11.2},
      {"smiles": "COc1ccccc1OCCOc1ccc(/C=N/n2cnnc2)cc1", "Potency": "44.7 µM (active)"},
      {"smiles": "O=C(CSc1ncc(S(=O)(=O)c2ccc(Br)cc2)c(=O)[nH]1)Nc1ccc2c(c1)OCCO2", "activity change, negative = inhibition": -20},
      {"smiles": "O=C(CCCN1C(=O)/C(=C\\c2ccco2)SC1=S)Nc1cccc2ccccc12", "Potency": "10 µM (active)"},
      {"smiles": "COc1cccc(NC(=O)N(Cc2cn(C)c3ccccc23)C2CCCCCC2)c1", "activity change, negative = inhibition": -7.08},
      {"smiles": "Cc1cc(F)ccc1NS(=O)(=O)c1ccc(-n2cccn2)cc1", "activity change, negative = inhibition": 1.11},
      {"smiles": "CCC1=C/C(=C\\c2ccc3c(c2)OCO3)C(=O)S1", "Potency": "14.1 µM (active)"},
      {"smiles": "COCCCNc1nc2c(-c3cccc(C)c3)nnn2c2ccc(Cl)cc12", "Potency": "35.5 µM (active)"},
      {"smiles": "Cn1c(NN)nc2sc3c(c2c1=O)CCC3", "Potency": "89.1 µM (active)"},
      {"smiles": "COc1cccc(-c2nnc3n(CCc4ccccc4)c(=O)c4ccccc4n23)c1O", "activity change, negative = inhibition": 2.27},
      {"smiles": "Cc1ccc(OCC(=O)Nc2ccc(Cl)c(-c3nc4ccccc4[nH]3)c2)cc1C", "activity change, negative = inhibition": 7.96},
      {"smiles": "O=C(NC(=O)c1ccc(Cl)c(Cl)c1)OC1CCS(=O)(=O)C1", "note": "(stereo unspecified)", "Potency": "89.1 µM (active)"},
      {"smiles": "O=C(CNS(=O)(=O)c1cccs1)N1CCN(c2ccccc2Cl)CC1", "activity change, negative = inhibition": 12},
      {"smiles": "COc1ccc(S(=O)(=O)c2cn(C)c3cc(N4CCCCC4)c(F)cc3c2=O)cc1", "activity change, negative = inhibition": -1.37},
      {"smiles": "CC(C)(C)c1ccc(OCC(=O)N2CCC(c3nc4ccccc4s3)CC2)cc1", "activity change, negative = inhibition": 10.9},
      {"smiles": "COC(=O)c1ccccc1NS(=O)(=O)c1ccc2c(c1)CCCN2C(C)=O", "activity change, negative = inhibition": 29},
      {"smiles": "COc1ccccc1-c1noc(-c2ccc(NCc3ccccc3)c([N+](=O)[O-])c2)n1", "activity change, negative = inhibition": 16.2},
      {"smiles": "COc1ccc(N(Cc2cc3ccc(C)cc3[nH]c2=O)S(=O)(=O)c2ccccc2)cc1", "activity change, negative = inhibition": 6.72},
      {"smiles": "O=S(=O)(NCC1OCCc2ccccc21)c1ccccc1", "note": "(stereo unspecified)", "activity change, negative = inhibition": -16.7},
      {"smiles": "CC(C)C(c1nnnn1C1CCCCC1)N1CCN(C(=O)c2ccco2)CC1", "note": "(stereo unspecified)", "activity change, negative = inhibition": 23.6},
      {"smiles": "CCOCCn1c(C(C)C)nc2ccccc21", "activity change, negative = inhibition": 5.17},
      {"smiles": "CCOc1ccc(NC(=O)C2CCN(C(=O)N3CCOc4ccccc43)CC2)cc1", "activity change, negative = inhibition": 10.2},
      {"smiles": "O=C(O)c1ccc2c(c1)C(=O)N(NC(=O)c1ccc(O)cc1)C2=O", "activity change, negative = inhibition": 11.7}
    ]}
  ]
}
